Measured values from PubChem BioAssay (NCATS).
Inconclusive results are not listed. The source made the active and inactive calls. Unless noted, calls follow the shape of the dose curve; as a rule, active = well fitted curve in the direction sought with a large enough effect; inconclusive = small, poorly fitted or top-dose-only effect, or another doubt; inactive = no such curve, though single readings can be large; an effect the other way counts as inactive or inconclusive.

What was measured:
[1] = AP1 Signaling Pathway (AID 357; active = well fitted curve in either direction with a large enough effect, not every such curve was filed as active; also: % is scaled to controls: 0 for no effect and ±100 for the full control effect); conditions: ME-180 AP-1-bla reporter, EGF-induced, beta-lactamase ratio, 5 h; at 38 µM (top of the series)
How it was run: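 AP-1-bla ME-180 cells with beta-lactamase reporter under AP-1 response element, stimulated with EC50 EGF; compounds titrated, 5 hours at 37 degrees Celsius. CCF4 read at 460/530 nm ratio; positive and negative modulators judged by AC50.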

[2] = NFAT Signaling Pathway (AID 444; active = well fitted curve in either direction with a large enough effect, not every such curve was filed as active;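 also: carbachol stimulus at about its EC50 of 1 µM final; % is scaled to controls: 0 for no effect and ±100 for the full control effect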); conditions: Jurkat NFAT-bla M1, carbachol, beta-lactamase ratio, 5 h; at 38 µM (top of the series)
How it was run: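 Jurkat cells carrying an NFAT-driven β-lactamase reporter and co-transfected muscarinic M1 receptor were treated with compound plus carbachol (1 uM final, an EC50 level) for 5 h at 37 °C. CCF4 loading followed for 1 h at RT; 460/530 nm ratio gave %activity.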

[3] = Stat Signaling Pathway (AID 446; active = well fitted curve in either direction with a large enough effect, not every such curve was filed as active;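 also: ME-180 cervical cancer cells given 40 pM IL-6 alongside compound; SIE-controlled beta-lactamase reporter measured as 460/530 nm FRET emission ratio; % is scaled to controls: 0 for no effect and ±100 for the full control effect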); conditions: ME-180 SIE beta-lactamase reporter, IL-6 stimulated, 5 h; at 38 µM (top of the series)
How it was run: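 ME-180 cells carrying a SIE-driven beta-lactamase reporter are stimulated with 40 pM IL-6 for 5 h at 37C in the presence of compound. The 460/530 nm FRET substrate ratio is read after 2.5 h at RT. Data are normalised to 300 pM IL-6 and to 125 nM JAK inhibitor controls.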

[4] = biological target: Glucocorticoid receptor (Homo sapiens) (UniProt P04150); experiment: GR-GFP Redistribution (AID 450;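 active = compounds whose dose series gives a full or clear partial fitted curve of increased nuclear translocation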; also: potency is read from the fitted curve at half-maximal effect); conditions: U2OS GR-GFP nuclear translocation, laser cytometry, 2 h
[5] = biological target: Glucocorticoid receptor (Homo sapiens) (UniProt P04150); experiment: GR-EFC Redistribution (AID 451; calls by dose curve; also: potency is read from the fitted curve at half-maximal effect); conditions: CHO-K1 GR-EFC translocation, beta-gal luminescence, 2 h
How it was run: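 CHO-K1 cells stably expressing nuclear-localized β-gal enzyme acceptor and GR fused C-terminally to the enzyme donor fragment; ligand-driven nuclear translocation restores β-gal by complementation. Compounds titrated up to 46 uM final, 2 h at 37 °C; luminescence read.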

[6] = biological target: Mitogen-activated protein kinase 10 (Mus musculus) (UniProt Q61831); experiment: JNK3 AlphaScreen Assay (AID 530; active = well fitted curve in either direction with a large enough effect, not every such curve was filed as active;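 also: kinase came from lysate of stimulated human HepG2 cells; signal reports phosphorylation of biotinylated GST-cJun 1-79 at Ser73 with 10 µM ATP; % is scaled to controls: 0 for no effect and ±100 for the full control effect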)
How it was run: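 Inhibitors reduce antibody binding to phosphorylated biotin-cJun, lowering AlphaScreen luminescence. Lysates from HepG2 cells pre-activated by IL-1beta plus TNF-alpha supplied JNK3; compounds were titrated.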

[7] = biological target: 3',5'-cyclic-AMP phosphodiesterase 4B (Homo sapiens) (UniProt Q07343); experiment: qHTS Assay for Inhibitors of PDE-IV (AID 607; active = well fitted activation curve with a large enough effect in the main read-out, with a control signal flat, not every such curve was filed as active; also: % of control where 0% means no effect)
How it was run: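 HEK293 ACTOne cells with CNG channel (1000/well), endogenous PDE4; membrane potential dye, compounds up to 22.9 uM final. Fluorescence Ex 535/Em 590; RO 20-1724 (100 uM final) as reference.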

[8] = biological target: Guanine nucleotide-binding protein G(i) subunit alpha-1 (Homo sapiens) (UniProt P63096); experiment: qHTS Assay for Inhibitors of RGS12 GoLoco Motif Activity (Green Fluorophore) (AID 879);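 also: 0% = labeled peptide with Gαi1 and full inhibition = labeled peptide alone without protein; negative values mean loss of peptide binding seen as reduced polarization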
How it was run: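 Fluorescence polarization assay: 50 nM Gαi1 with 10 nM FITC-labeled RGS12 GoLoco peptide in 10 mM Tris pH 7.5, 150 mM NaCl, 0.1 mM GDP, 0.05% NP40, 10 min at room temperature with compound.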

[9] = qHTS Assay for Identification of Small Molecule Agonists for Thrombopoietin (TPO) Signaling Pathway (AID 917); also: % is scaled to controls: 0 for no effect and ±100 for the full control effect
How it was run: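 Luminescence from a Glycoprotein IIb promoter–driven luciferase reporter served as read-out in murine Ba/F3 cells carrying the human TPO receptor. Cells, deprived of IL-3 overnight, received compounds with 26 pM TPO and were incubated 24 hrs at 37 C.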

[10] = biological target: Muscarinic acetylcholine receptor M1 (Rattus norvegicus) (UniProt P08482); experiment: qHTS Assay for Antagonists of Acetylcholine Muscarinic M1 Receptor: Measurement of IP-One Response (AID 944); also: nearly all actives have a fitted effect of over 75% in size
How it was run: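 CHO cells stably expressing rat M1, pretreated 10 min with compound, then stimulated 30 min with carbachol at EC80 (200 nM) in LiCl-containing buffer pH 7.4; IP1 accumulation read by HTRF competition (665/620 nm).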

[11] = biological target: Pyruvate kinase (Leishmania mexicana) (UniProt Q27686); experiment: qHTS Validation Assay for Inhibitors of Leishmania Mexicana Pyruvate Kinase (AID 945);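 also: 0% = DMSO only neutral control wells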
How it was run: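 Purified LmPYK (E451W mutant, 0.2 nM) was incubated 1 h at room temperature with 0.5 mM PEP and 0.1 mM ADP in 50 mM imidazole pH 7.2, 50 mM KCl, 7 mM MgCl2; ATP formed was read by PKLight luminescence, normalized to DMSO wells.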

[12] = biological target: Alpha-galactosidase A (Homo sapiens) (UniProt P06280); experiment: Counterscreen for Glucocerebrosidase Inhibitors: qHTS Assay for Human alpha-Galactosidase at pH 4.5 (AID 992); also: 0% is about no effect
How it was run: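 Human enzyme (2 nM) with 80 uM 4-methylumbelliferyl alpha-D-galactopyranoside in 50 mM citric acid, 0.005% Tween-20, pH 4.5, 20 min at room temperature. Compounds 0.7 nM–77 uM; fluorescence Ex 365/Em 440 after pH 10 stop; AC50 from Hill fits.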

[13] = biological target: alpha-glucosidase (Oryza sativa, rice) (UniProt Q653V4); experiment: Counterscreen for Glucocerebrosidase Inhibitors: qHTS Assay for Rice alpha-Glucosidase at pH 5.0 (AID 997);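 also: 0% = full activity with enzyme and -100% = basal without enzyme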
How it was run: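 Rice alpha-glucosidase (4 nM final) with 400 uM 4-methylumbelliferyl-alpha-D-glucopyranoside in citrate buffer pH 5.0, 20 min at room temperature, stopped at pH 10; fluorescence 365/440 nm, compounds 0.7 nM–77 uM, AC50 from Hill fits.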

[14] = Validation of Assay for Modulators of Lamin A Splicing (AID 1459; active = well fitted curve in the direction sought with a large enough effect in the signal ratio; the % refers to the signal ratio;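 also: cells exposed to compound for two days before reading; 0% is about no effect; ratio rise marks activators and ratio drop marks inhibitors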)
How it was run: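 HeLa S3 lamin A-EGFP/DsRed2 stable clone, 600 cells/well, Opti-MEM 2% FBS; compounds by pin tool; 48 hrs, 37 °C/5% CO2; Acumen 488 nm scan, objects 10-100 um; GFP/RFP intensity ratio.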

[15] = biological target: DNA repair nuclease/redox regulator APEX1 (Homo sapiens) (UniProt P27695); experiment: qHTS Validation Assay for Inhibitors of the Human Apurinic/apyrimidinic Endonuclease 1 (APE1) (AID 1705)
How it was run: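 qHTS, 1536-well. APE1 + cpd 15 min RT → 50 nM TAMRA/BHQ-2 THF-abasic dsDNA substrate → kinetic fluorescence, 3 reads/60 s; delta(read3−read1) = reaction progress. No-enzyme buffer = negative control.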

[16] = Counterscreen for APE1 Inhibitors: Fluorescent Dye Displacement Validation Assay (AID 1707);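 also: plate controls were ThO with dsDNA and no compound for no effect and ThO without dsDNA for full effect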
How it was run: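 Thiazole Orange (250 nM) bound to 50 nM TAMRA-labelled dsDNA with tetrahydrofuran abasic site; displacement by DNA-binding compounds lowers fluorescence. Buffer 50 mM Tris-HCl pH 7.5, 50 mM NaCl, 2 mM MgCl2, 0.01% Tween-20; endpoint read at 480/540 nm.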

[17] = biological target: Endonuclease 4 (Escherichia coli (strain K12)) (UniProt P0A6C1); experiment: Counterscreen for APE1 Inhibitors: qHTS Validation Assay for Inhibitors of Endonuclease IV (AID 1708); also: % is scaled to controls: 0 for no effect and ±100 for the full control effect
How it was run: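 Concentration-response counterscreen run identically to the APE1 assay: 15 min room-temperature preincubation of 2 nM enzyme with compound, reaction started with 50 nM quenched abasic DNA, progress taken from kinetic fluorescence.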

[18] = qHTS for differential inhibitors of proliferation of Plasmodium falciparum line 7G8 (AID 1815);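 also: parasite growth measured after three days of incubation; plate controls were vehicle wells for no effect and reference inhibitor wells for full effect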

Chain of Glucocorticoid receptor (Homo sapiens) (P04150 whole entry, looked up, the tested form may be a part): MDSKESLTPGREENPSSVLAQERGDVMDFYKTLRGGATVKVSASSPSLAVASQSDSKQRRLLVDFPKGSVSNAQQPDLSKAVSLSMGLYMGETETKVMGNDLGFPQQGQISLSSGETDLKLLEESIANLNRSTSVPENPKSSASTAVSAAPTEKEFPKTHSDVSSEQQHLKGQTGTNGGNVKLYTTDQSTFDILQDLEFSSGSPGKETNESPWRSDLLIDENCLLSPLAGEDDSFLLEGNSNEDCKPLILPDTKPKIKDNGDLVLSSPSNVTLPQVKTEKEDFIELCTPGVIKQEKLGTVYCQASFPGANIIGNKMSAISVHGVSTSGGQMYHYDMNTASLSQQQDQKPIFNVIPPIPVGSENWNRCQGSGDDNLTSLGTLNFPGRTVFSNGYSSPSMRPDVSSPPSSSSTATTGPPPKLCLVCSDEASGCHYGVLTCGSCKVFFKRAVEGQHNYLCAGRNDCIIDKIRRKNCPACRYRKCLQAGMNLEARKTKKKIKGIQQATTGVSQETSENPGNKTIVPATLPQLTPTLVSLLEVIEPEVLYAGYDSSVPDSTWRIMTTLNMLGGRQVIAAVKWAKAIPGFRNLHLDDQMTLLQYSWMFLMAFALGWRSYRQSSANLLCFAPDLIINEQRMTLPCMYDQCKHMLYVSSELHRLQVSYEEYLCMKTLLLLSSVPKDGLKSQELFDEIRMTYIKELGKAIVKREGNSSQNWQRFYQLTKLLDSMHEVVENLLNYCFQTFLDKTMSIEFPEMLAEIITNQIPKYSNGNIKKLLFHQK
Chain of 3',5'-cyclic-AMP phosphodiesterase 4B (Homo sapiens) (Q07343 whole entry, looked up): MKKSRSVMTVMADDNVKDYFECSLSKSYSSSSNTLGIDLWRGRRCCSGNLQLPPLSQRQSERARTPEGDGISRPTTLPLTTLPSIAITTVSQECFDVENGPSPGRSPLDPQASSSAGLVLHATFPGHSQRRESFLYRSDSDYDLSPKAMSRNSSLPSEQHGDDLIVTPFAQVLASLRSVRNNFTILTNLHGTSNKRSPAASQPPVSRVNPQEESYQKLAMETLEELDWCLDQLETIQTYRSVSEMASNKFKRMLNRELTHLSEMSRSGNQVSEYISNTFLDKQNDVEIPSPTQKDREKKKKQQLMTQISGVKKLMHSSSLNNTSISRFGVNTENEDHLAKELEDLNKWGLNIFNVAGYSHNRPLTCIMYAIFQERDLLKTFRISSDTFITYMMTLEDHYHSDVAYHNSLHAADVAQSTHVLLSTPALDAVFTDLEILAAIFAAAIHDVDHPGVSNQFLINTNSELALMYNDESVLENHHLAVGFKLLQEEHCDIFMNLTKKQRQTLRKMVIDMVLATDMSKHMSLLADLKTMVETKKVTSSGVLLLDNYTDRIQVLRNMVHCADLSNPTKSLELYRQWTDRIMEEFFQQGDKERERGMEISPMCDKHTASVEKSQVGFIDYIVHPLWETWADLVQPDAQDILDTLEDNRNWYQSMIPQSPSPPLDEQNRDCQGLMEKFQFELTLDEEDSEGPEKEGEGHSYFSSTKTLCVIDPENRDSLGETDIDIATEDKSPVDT
Chain of DNA repair nuclease/redox regulator APEX1 (Homo sapiens) (P27695 whole entry, looked up): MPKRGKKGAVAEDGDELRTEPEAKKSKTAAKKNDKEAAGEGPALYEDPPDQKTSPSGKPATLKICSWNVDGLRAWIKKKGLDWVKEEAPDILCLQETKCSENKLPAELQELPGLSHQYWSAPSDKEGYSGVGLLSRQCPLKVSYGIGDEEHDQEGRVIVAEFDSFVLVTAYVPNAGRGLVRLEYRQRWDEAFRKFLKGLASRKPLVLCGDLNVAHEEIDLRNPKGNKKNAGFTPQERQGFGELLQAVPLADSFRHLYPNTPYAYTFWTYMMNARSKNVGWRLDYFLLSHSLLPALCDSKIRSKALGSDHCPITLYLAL
Chain of Alpha-galactosidase A (Homo sapiens) (P06280 whole entry, looked up): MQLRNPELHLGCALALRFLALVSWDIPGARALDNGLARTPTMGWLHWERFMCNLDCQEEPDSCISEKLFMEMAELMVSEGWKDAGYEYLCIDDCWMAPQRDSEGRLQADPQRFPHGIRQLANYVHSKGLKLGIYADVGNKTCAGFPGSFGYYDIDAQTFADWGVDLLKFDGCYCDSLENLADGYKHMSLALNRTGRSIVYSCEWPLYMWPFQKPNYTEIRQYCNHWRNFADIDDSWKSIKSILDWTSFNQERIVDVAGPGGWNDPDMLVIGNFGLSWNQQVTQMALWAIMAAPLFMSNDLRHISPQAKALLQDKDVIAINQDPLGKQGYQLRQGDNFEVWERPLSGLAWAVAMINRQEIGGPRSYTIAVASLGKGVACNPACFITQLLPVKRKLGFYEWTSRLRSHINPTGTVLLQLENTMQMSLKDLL
Chain of Pyruvate kinase (Leishmania mexicana) (Q27686 2-499 E452W): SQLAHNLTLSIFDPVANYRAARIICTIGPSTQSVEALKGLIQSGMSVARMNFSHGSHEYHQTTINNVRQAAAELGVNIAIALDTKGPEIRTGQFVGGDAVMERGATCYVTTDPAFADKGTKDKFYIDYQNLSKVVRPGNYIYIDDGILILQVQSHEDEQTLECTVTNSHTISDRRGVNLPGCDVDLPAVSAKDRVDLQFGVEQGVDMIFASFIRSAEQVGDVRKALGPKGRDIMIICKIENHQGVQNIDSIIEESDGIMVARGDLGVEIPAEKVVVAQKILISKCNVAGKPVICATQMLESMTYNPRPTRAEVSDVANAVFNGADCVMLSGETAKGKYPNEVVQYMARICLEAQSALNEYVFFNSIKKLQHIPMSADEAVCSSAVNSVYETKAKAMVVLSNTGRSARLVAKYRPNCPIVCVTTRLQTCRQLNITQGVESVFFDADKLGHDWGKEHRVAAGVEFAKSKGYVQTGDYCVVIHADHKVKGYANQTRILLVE
Chain of Muscarinic acetylcholine receptor M1 (Rattus norvegicus) (P08482 whole entry, looked up): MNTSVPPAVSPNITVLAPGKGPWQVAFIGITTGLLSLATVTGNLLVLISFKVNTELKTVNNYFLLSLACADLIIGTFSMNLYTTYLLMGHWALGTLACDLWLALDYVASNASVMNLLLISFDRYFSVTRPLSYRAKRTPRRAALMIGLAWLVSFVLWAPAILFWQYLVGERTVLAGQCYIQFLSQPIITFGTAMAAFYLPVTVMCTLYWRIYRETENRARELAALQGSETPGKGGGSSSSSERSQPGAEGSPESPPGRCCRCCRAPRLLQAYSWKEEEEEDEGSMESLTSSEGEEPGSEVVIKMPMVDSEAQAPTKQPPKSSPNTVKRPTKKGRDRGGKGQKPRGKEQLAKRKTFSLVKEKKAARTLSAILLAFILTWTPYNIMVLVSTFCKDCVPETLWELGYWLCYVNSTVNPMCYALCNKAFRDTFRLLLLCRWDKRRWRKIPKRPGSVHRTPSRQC
Chain of Guanine nucleotide-binding protein G(i) subunit alpha-1 (Homo sapiens) (P63096 whole entry, looked up): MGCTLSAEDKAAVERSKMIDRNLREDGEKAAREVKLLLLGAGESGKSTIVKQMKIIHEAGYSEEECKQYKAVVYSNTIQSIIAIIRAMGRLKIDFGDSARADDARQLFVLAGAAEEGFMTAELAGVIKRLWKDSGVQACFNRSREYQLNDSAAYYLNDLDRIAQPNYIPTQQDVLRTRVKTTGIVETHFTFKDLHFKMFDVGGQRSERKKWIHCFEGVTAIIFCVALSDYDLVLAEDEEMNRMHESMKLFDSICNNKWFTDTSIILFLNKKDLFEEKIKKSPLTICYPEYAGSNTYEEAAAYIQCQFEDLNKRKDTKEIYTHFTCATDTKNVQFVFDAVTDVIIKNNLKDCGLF

CN(C)CCCCSC(=N)N
inactive: activity change, negative = inhibition [1] 1.82% | activity change, negative = inhibition [2] 1.09% | activity, negative = inhibition [3] -29.5% | Potency [4] > 46 µM | Potency [5] > 46 µM | Potency [6] | Potency [7] | outcome [8] | Potency [9] | Potency [10] | Potency [11] | outcome [12] | outcome [13] | outcome [14] | Potency [15] | Potency [16] | Potency [17] | Potency [18]
